Data taken from PubChem BioAssay AID651965 (National Center for Advancing Translational Sciences (NCATS), 2013).
In all, about 340,000 compounds went through this assay and about 6,400 (1.9%) were called active. Where a call stands in place of a potency, no number is given. Inconclusive results (about 4%) are left out. Calls come from the whole dose curve; as a rule, active = well fitted falling curve with a large enough effect; inconclusive = small, poorly fitted or top-dose-only effect; inactive = no such curve, though single readings can be large or run the other way. The sample as a whole holds a higher share of actives than the screen did.
Note: the source files actives as falling curves though it sought activators and does not explain the sign; nearly all actives have a fitted effect of over 65% in size.
Potency is the fitted concentration of half-maximal effect.

The compounds below were run against ATP-dependent Clp protease proteolytic subunit (Bacillus subtilis (strain 168)) (UniProt P80244) (assay: qHTS Assay for Activators of ClpP). Conditions: purified B. subtilis ClpP, FRET peptide cleavage, 20 min; series mostly up to 57.5 µM.
Chain of ATP-dependent Clp protease proteolytic subunit (Bacillus subtilis (strain 168)) (P80244 whole entry, looked up): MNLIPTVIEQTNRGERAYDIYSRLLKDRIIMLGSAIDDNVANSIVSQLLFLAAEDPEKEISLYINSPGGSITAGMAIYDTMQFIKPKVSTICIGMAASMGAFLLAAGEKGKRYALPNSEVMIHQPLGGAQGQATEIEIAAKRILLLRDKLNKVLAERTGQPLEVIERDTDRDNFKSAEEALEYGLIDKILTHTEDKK
Summary of the method: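 ClpP 10 microg/mL final, pH 8 Tris/KCl buffer with BSA, glycerol, Tween-20; compound pinned in; FRET-FV substrate; RT 20 min; Ex320/Em430; ΔFRET vs ADEP 5.8 microM, DMSO, no enzyme.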
Cc1ccc(Sc2ccc(NC(=O)c3ccc(F)cc3)cc2C#N)cc1 was tested, and the Potency was “inactive”. For CCOc1n[nH]c(-c2ccccc2)n1, the Potency was “inactive”. For COc1ccc(OC)c(NC(=O)C2(C)CCN2C(=O)Cc2ccccc2)c1 (centres undefined), the Potency was “inactive”. In the case of c1ccc(-c2[nH]ncc2-c2nc3ccccc3[nH]2)cc1, the Potency is reported as 25.1 µM (active). With CCOC(=O)[C@]12CCCC=C1N(Cc1ccc3c(c1)OCO3)C(=O)[C@H](CC(=O)N1CCN(C(=O)c3ccco3)CC1)C2 the Potency was “inactive”. CN(C)c1cccc2ccccc12 was tested, and the Potency was “inactive”. With CSCCC(C(=O)NC(C)(C)C)n1c(-c2ccccc2)nc2ccccc21 (centres undefined) the Potency was “inactive”. O=C(Cc1ccc(Cl)cc1)Nc1ccc2nn(-c3ccc(Cl)cc3)nc2c1 was tested, and the Potency was “inactive”. For CC(=O)Oc1ccc(NC(=O)CCC2CCCCC2)c(C(=O)O)c1, the Potency was 22.4 µM (active). With O=Cc1c(NCCCN2CCCC2=O)c2ccccc2[nH]c1=O the Potency was “inactive”. In the case of CCOc1ccc(-c2cc3nc(C4CCN(C(=O)OC(C)(C)C)CC4)c(C(=O)Nc4cccc(CC)c4)cn3n2)cc1, the Potency is reported as “inactive”. Cc1cc(OC(C)C(=O)NC2CC(C)(C)NC(C)(C)C2)c2c(C)cc(=O)oc2c1 (centres undefined) was tested, and the Potency was “inactive”. COCCCNC(=O)c1cccc2c(-c3ccc(O)c(OC)c3)coc12 was tested, and the Potency was “inactive”. With CCOC(=O)c1cc(C#N)c(N2CCCCC2)nc1-c1ccccc1 the Potency was 28.2 µM (active). O=C(c1cnn2c1NC(=C1CC1)C=C2C(F)F)N1CCc2ccccc2C1 was tested, and the Potency was “inactive”. In the case of COc1ccc(C2Nc3ccc(NC(=O)COC(C)=O)cc3C(=O)N2Cc2ccccc2)cc1COc1ccc(NC(C)=O)cc1 (centres undefined), the Potency is reported as “inactive”. CCOC(=O)c1[nH]c2ccc(OC)cc2c1NC(=O)CCN1CCN(Cc2ccccc2)CC1 was tested, and the Potency was 31.6 µM (active). For CC(C)N1C(=O)c2ccccc2NC(=O)C1C(=O)NCc1cccs1 (centres undefined), the Potency was “inactive”. In the case of O=C(Nc1cccc2cccnc12)c1ccc2sc([C@H]3C[C@H](O)[C@@H](CO)O3)nc2c1, the Potency is reported as “inactive”. CCOC(=O)C1=CC[C@@H](c2ccncc2)N(S(=O)(=O)c2ccc(C)cc2)C1 was tested, and the Potency was “inactive”. In the case of Cc1cn([C@H]2C[C@H](O)[C@@H](/C=C/C(=O)NCCCc3ccccc3)O2)c(=O)[nH]c1=O, the Potency is reported as “inactive”. For SCc1nc2ccc(Cl)cc2[nH]1, the Potency was “inactive”. For CCC(C(=O)NCc1ccccc1)n1c(Cc2cc(F)cc(F)c2)nc2ccccc21 (centres undefined), the Potency was “inactive”. With COCCCNC(=O)Cn1cc(C(=O)C2CC2)c2ccccc21 the Potency was “inactive”. In the case of CC(=O)Nc1cccc(Nc2ccc(C#N)cc2)c1, the Potency is reported as “inactive”. For CCN1CCCC1CNc1ncnc2c1[nH]c1ccc(F)cc12 (centres undefined), the Potency was 28.2 µM (active). In the case of COc1ccc(C2=Nc3cc(C)ccc3OC2)cc1, the Potency is reported as 28.2 µM (active). CC1(Oc2cccc(F)c2)CCN(Cc2ccccc2OC(F)F)C1 (centres undefined) was tested, and the Potency was “inactive”. O=C(c1ccc(N2CCCC2=O)cc1)N1CCN(c2ccc(C(F)(F)F)cc2[N+](=O)[O-])CC1 was tested, and the Potency was “inactive”. In the case of COc1ccc(Cl)cc1NC(=O)NCC1CCN(Cc2ccccc2F)CC1, the Potency is reported as “inactive”. With Fc1cccc(Cc2c(-c3ccc(Cl)cc3)nc3ccc(Cl)cn23)c1 the Potency was “inactive”. With COc1ccc(C(C)(O)c2nc(-c3ccc(C)c(C)c3)cs2)cc1 (centres undefined) the Potency was “inactive”. With Cc1ccc(-c2nc3c(Cl)cc(C(F)(F)F)cn3c2Cc2cccc(Cl)c2)cc1 the Potency was “inactive”. In the case of COc1ccc(CCNC(=O)c2c(C)nn(-c3ccccc3)c2Cl)cc1, the Potency is reported as “inactive”. With CCc1c(C)nc2cc(-c3cccs3)[nH]n2c1=O the Potency was 22.4 µM (active). For Cc1ccc(NC(=O)[C@H](Cc2ccccc2)NC(=O)CC[C@H]2O[C@@H](n3ccc(=O)[nH]c3=O)[C@H](O)[C@@H]2O)cc1C, the Potency was “inactive”. For COc1ccc(C(O)C(O)(C(=O)OC(C)C)c2ccc(C)cc2)cc1 (centres undefined), the Potency was “inactive”. With CCC(C)CN1C(=O)CSCC1(C)C(=O)NCc1ccccc1 (centres undefined) the Potency was “inactive”. For CC1(C(=O)Nc2cccc3c2CCCC3)CCN1C(=O)CCc1ccc(Cl)cc1Cl (centres undefined), the Potency was “inactive”. For CCOC(=O)C1CCCN(C(=O)c2cccc3ccccc23)CC1 (centres undefined), the Potency was “inactive”. With NC(=O)C1CCN(C(=O)COc2ccc3c4c(c(=O)oc3c2)CCC4)CC1 the Potency was “inactive”. With CCSc1nc(-c2ccc(OC)cc2)cc(-c2ccc(OC)cc2)c1C#N the Potency was 22.4 µM (active). In the case of O=C(NNC(=O)C1CCN(c2ncccn2)CC1)c1ccccc1, the Potency is reported as “inactive”. For Cc1cc(Cl)ccc1C(=O)C1CCCN(C(=O)c2ccc3c(c2)OCO3)C1 (centres undefined), the Potency was “inactive”. For CCOc1ccc2[nH]c(=O)c(CN(CCCO)C(C)=O)cc2c1, the Potency was 28.2 µM (active). For O=C(Nc1ccccc1C(F)(F)F)c1nc(S(=O)(=O)Cc2ccccc2F)ncc1Cl, the Potency was “inactive”. COC(=O)c1ccc2nc(-c3ccc(C)cc3)c(Cc3ccc(OC)cc3C)n2c1 was tested, and the Potency was “inactive”. In the case of O=C(NCc1ccc(F)cc1)c1cc(C2CCCCN2C(=O)C2CCCCC2)on1 (centres undefined), the Potency is reported as “inactive”. For O=C(c1cccs1)N1C[C@H](n2cc(C3CC3)nn2)[C@@H](O)C[C@@H]1c1ccccc1, the Potency was “inactive”. For Cc1ccc(-c2cnc(NCc3ccc(C(C)C)cc3)n2C)cc1, the Potency was 28.2 µM (active). FC(F)(F)c1ccccc1Cc1c(-c2ccccc2)nc2c3ccccc3ccn12 was tested, and the Potency was 22.4 µM (active). C=CCn1c(-c2sc(-c3ccccc3)nc2C)n[nH]c1=S was tested, and the Potency was “inactive”. In the case of O=C(OCc1cn([C@H]2C[C@H](c3ccccc3)N(C(=O)c3cccs3)C[C@@H]2O)nn1)c1ccccc1, the Potency is reported as “inactive”. COc1cccc(-c2nnc(SCC(=O)N3CCC(C)CC3)o2)c1 was tested, and the Potency was “inactive”. Cc1nn(CC(=O)NCC2CCCO2)c(=O)c2cc3ccccc3n12 (centres undefined) was tested, and the Potency was “inactive”. O=C(C=CC(=O)Nc1ccc(F)cc1F)Nc1ccc(F)cc1F was tested, and the Potency was “inactive”. With CC(C)CCOc1ccc(C(=O)Nc2cc(S(=O)(=O)N3CCOCC3)ccc2N2CCOCC2)cc1 the Potency was “inactive”. With COc1ccc(S(=O)(=O)N[C@@H]2C=C[C@@H](CC(=O)N3CCc4ccccc4C3)O[C@@H]2CO)cc1 the Potency was “inactive”. CCOC(=O)c1ccc(-n2c(CCC(=O)O)ccc2-c2ccccc2)cc1 was tested, and the Potency was “inactive”. For CCC1(CC)Cc2ccccc2-c2nc3ccccc3c(=O)n21, the Potency was “inactive”. For COc1ccc(NC(=O)C2Cc3c(-c4ccc5c(c4)OCO5)ccnc3O2)cn1 (centres undefined), the Potency was “inactive”. With O=C(O)c1ccccc1-c1ccccc1C(=O)NCCc1ccccc1 the Potency was “inactive”. O=C(NCc1ccccn1)c1cnc2sccn2c1=O was tested, and the Potency was 28.2 µM (active). For COc1ccc(-c2cn3c(n2)sc2cc(C(=O)Nc4ccc(F)cc4)ccc23)cc1, the Potency was “inactive”.
